Results filed as inconclusive are left out. A number with no mark means an inactive call. The source made the active and inactive calls. Calls follow the shape of the dose curve; as a rule, active = well fitted inhibition curve with a large enough effect; inconclusive = small, poorly fitted or top-dose-only effect; inactive = flat fitted curve, though single readings scatter.

For one assay, the system named is CRL-7250. Briefly: Cytotoxic Profiling of Annotated Libraries Using Quantitative High-Throughput Screening (AID 1296008). Also: potency is read from the fitted curve at half-maximal effect. As to max response: % is scaled to controls: 0 for no effect and ±100 for the full control effect. As to conditions: Five cell lines viability, CellTiter-Glo ATP luminescence, 48-72 h; max response: stronger effect = lower value. In outline:
(§1)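 Cytotoxicity was measured as CellTiter-Glo ATP luminescence, read after 10 min at room temperature. Compound treatment of the cells lasted 48 or 72 hr at 37 degrees Celsius in a qHTS format.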

In another assay the test system is HEK293. The assay is described as above. Particulars: Five cell lines viability, CellTiter-Glo ATP luminescence, 48-72 h; max response: stronger effect = lower value. In outline:
as §1
(Cellular ATP, detected with luciferase, serves as a proxy for viable cell number.)

Assay [1] has as its system HaCat. The description is as above. As to conditions: Five cell lines viability, CellTiter-Glo ATP luminescence, 48-72 h; max response: stronger effect = lower value. In short, it runs like this: as §1
The subject of another assay is KB-3-1. Described as above. Particulars: Five cell lines viability, CellTiter-Glo ATP luminescence, 48-72 h; max response: stronger effect = lower value. In short, it runs like this: as §1
A further assay concerns NIH3T3. Described as above. Particulars: Five cell lines viability, CellTiter-Glo ATP luminescence, 48-72 h; max response: stronger effect = lower value. In outline:
as §1

Assay [2] concerns HACAT. Description: qHTS assay to identify novel small-molecules to repurpose for Merkel cell carcinoma treatment (AID 1296009). Particulars: MCC and control cell lines, CellTiter-Glo viability, 72 h; series mostly up to 44.8 µM. In outline:
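Cell viability, measured as CellTiter-Glo luminescence, was normalized between DMSO and no-cell wells. The cells had been exposed to 8- or 11-point compound dilutions for 72 hr at 37 degree celsius.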
Background: qHTS replaces the single test concentration by a dilution series.
Also: nearly all actives have a fitted effect of over 60% in size.

For `C[C@@H]1CCC/C=C/[C@H]2CC(=O)C[C@@H]2[C@@H](O)/C=C/C(=O)O1`, the max response with CRL-7250 is -3.74%; with HEK293, -12%; in the assay with HaCat [1] it was -12.2%; in the assay on KB-3-1, 8.18%; in the assay on NIH3T3 it was -2.1%.

Take `CC1=C(COC2OC(CO)C(O)C(O)C2O)C(C(CO)C(=O)O)CC1` (configuration not stated): the max response in the assay with CRL-7250 is 2.58%; in the assay with HEK293 it was -0.67%; with HaCat [1], -4.43%; in the assay with KB-3-1, 9.18%; in the assay with NIH3T3, -0.514%.

On to `C=C1CCC2C(C)(C(=O)OC)CCCC2(C)C1CCC(C)CC(=O)O` (configuration not stated), for which the molecule was called inactive in the assay with CRL-7250. Moreover, the max response in the assay on HEK293 is -9.98%; in the assay with HaCat [1], -22.8%; in the assay with KB-3-1, 0.0997%; with NIH3T3, 2.98%.

As for `N#C[C@@H]1CCCN1C(=O)CNC12CC3CC(CC(O)(C3)C1)C2`, the max response with CRL-7250 was 2.02%; in the assay with HEK293, -12.1%; with HaCat [1], -2.22%; in the assay on NIH3T3 it was -1.17%. In addition, in the assay with KB-3-1, the molecule was called inactive.

Take `OC[C@@]1(O)CO[C@@H](OC[C@H]2O[C@@H](Oc3c[nH]c4ccccc34)[C@H](O)[C@@H](O)[C@@H]2O)[C@@H]1O`: the max response in the assay on CRL-7250 is -23.1%; with HEK293, -21.5%; in the assay with HaCat [1], -26.1%; in the assay with KB-3-1, -0.625%; in the assay on NIH3T3 it was 1.55%.

Turning to `COc1ccc(CCC(=O)c2c(O)cc(O)cc2O[C@@H]2O[C@H](CO)[C@@H](O)[C@H](O)[C@H]2O)cc1`, the max response was -5.63% in the assay on CRL-7250; -3.22% in the assay on HEK293; -11.7% in the assay with HaCat [1]; 8.59% in the assay with KB-3-1; -8.41% in the assay with NIH3T3.

For the molecule `CC(C)(C)c1ccc(S(=O)(=O)Nc2ccc(Cl)cc2C(=O)c2cc[n+]([O-])cc2)cc1`, the max response with CRL-7250 was -19.6%; with HEK293, -2.23%; in the assay on HaCat [1], -10.2%; in the assay with NIH3T3 it was -1.11%. Moreover, the call in the assay on KB-3-1 was inactive.

On to `O=C(/C=C\c1ccc(O)cc1)N[C@@H](Cc1ccc(O)cc1)C(=O)O`, for which the max response with CRL-7250 is -7.69%; in the assay with HEK293, 1.95%; with HaCat [1] it was -12.4%; in the assay on KB-3-1, 1.07%; in the assay on NIH3T3 it was -0.22%.

Take `C/C=C/c1ccc2c(c1)[C@@H](C)[C@H](c1ccc(O)cc1)O2`: the max response is -3.63% in the assay on CRL-7250, 1.71% with HEK293, -2.15% with KB-3-1 and 3.14% in the assay with NIH3T3. Besides, the outcome in the assay on HaCat [1] was inactive. In addition, in the assay with HACAT [2], the Potency entry was “inactive”.

With `C=CC1(C)CC(OC(=O)/C(C)=C\COC(C)=O)C(C(=C)C(=O)O)C(O)C1C(=C)CO` (configuration not stated), the molecule was called inactive with CRL-7250. The max response was -0.348% in the assay with HEK293, 3.73% in the assay on HaCat [1], 8.05% in the assay on KB-3-1 and -3.05% in the assay on NIH3T3.

On to `COc1cccc(Nc2ncnn3ccc(CN4CC[C@@H](N)[C@H](O)C4)c23)c1`, for which the Potency in the assay on CRL-7250 was 8200 nM (active); in the assay on HEK293 it was 13000 nM (active); in the assay with HaCat [1] it was 5.8 nM (active); in the assay with NIH3T3, 517 nM (active). The max response in the assay on KB-3-1 was -14.7%.

Turning to `C[C@@H]1O[C@@H](OC[C@H]2O[C@@H](Oc3cc(O)cc4c3C(=O)C(O)(Cc3ccc(O)cc3)O4)[C@H](O)[C@@H](O)[C@@H]2O)[C@H](O)[C@H](O)[C@H]1O` (some centres not stated), the max response in the assay on CRL-7250 is 3.09%; in the assay with HEK293, 1.44%; with HaCat [1], -8.78%; in the assay with KB-3-1 it was 8.25%; in the assay with NIH3T3, 2.04%.

`COc1cc(OC)cc(C(=O)Nc2ccc(Cl)c(-c3nc4ccc(N(C)C)cc4[nH]3)c2)c1`: the result with CRL-7250 and in the assay with HaCat [1] was inactive. For the same molecule, in the assay on HEK293, the Potency was 10300 nM (active). For the same molecule, the results for the max response in the assay on KB-3-1 and in the assay on NIH3T3 were 2.52% and -0.734%, respectively. In the assay with HACAT [2], the Potency result was “inactive”.

Consider `C[C@@H]1[C@H]2[C@H](O[C@@H]3O[C@H](CO)[C@@H](O)[C@H](O)[C@H]3O)OC=C(C(=O)O)[C@H]2C[C@@H]1O`, for which the outcome with CRL-7250 was inactive. Besides, the max response in the assay on HEK293 was -5.11%; in the assay on HaCat [1] it was -4.56%; in the assay on KB-3-1 it was -0.849%; with NIH3T3, -4.16%.

As for `CC[C@H](C)[C@H](NC(=O)[C@H]([C@@H](C)CC)N(C)C(C)=O)C(=O)N[C@H](C(=O)N[C@@H](CC(C)C)C(=O)[C@@]1(C)CO1)[C@@H](C)O`, the Potency in the assay on CRL-7250 was 29.1 nM (active); in the assay with HEK293, 9.2 nM (active); with HaCat [1] it was 36.6 nM (active); with KB-3-1 it was 32.6 nM (active); in the assay with NIH3T3, 58 nM (active).

For the molecule `C=C[C@H]1CN2CC[C@H]1C[C@@H]2C(O)c1ccnc2ccc(OC)cc12` (some centres not stated), in the assay with CRL-7250, the call was inactive. Also, the max response with HEK293 was -7.03%; in the assay with HaCat [1], 2.46%; in the assay on KB-3-1, 4.51%; in the assay with NIH3T3, 3.58%.

With `C/C(=C/CO)CC[C@@H]1[C@@](C)(O)CCC2C(C)(C)CCC[C@]21C` (some centres not stated), the max response with CRL-7250 is 1.57%; in the assay with HEK293, 4.02%; in the assay with HaCat [1], 0.603%; in the assay on KB-3-1 it was 5.46%; in the assay with NIH3T3, -10.9%.

For `COc1ccc(CCO[C@@H]2O[C@H](CO[C@@H]3OC[C@H](O)[C@H](O)[C@H]3O)[C@@H](O)[C@H](O)[C@H]2O)cc1`, the max response in the assay on CRL-7250 was -3.54%; in the assay with HEK293, -0.354%; with HaCat [1], -19%; with KB-3-1, 4%; with NIH3T3, -5.95%.

The record behind these values is PubChem BioAssay (NCATS).
